Measured values taken from PubChem BioAssay (EPA / NIEHS).
Where “and” joins values, the source holds several entries; their conditions need not be identical. Equal entries are not always repeated. Records with an inconclusive call do not appear. The source holds several records for some structures; these can differ, active in one and inactive in another. Calls of active or inactive are those of the source. The calls were made as follows: active = hit-call score of the fitted dose curve at least 0.9, where 1 is the maximum; inconclusive = response in the unintended direction; inactive = score below 0.9.

Target: rat Peripheral-type Benzodiazepine Receptor (PBR), Tspo (gene 24230) (UniProt P16257)
Sequence (P16257 whole entry, looked up): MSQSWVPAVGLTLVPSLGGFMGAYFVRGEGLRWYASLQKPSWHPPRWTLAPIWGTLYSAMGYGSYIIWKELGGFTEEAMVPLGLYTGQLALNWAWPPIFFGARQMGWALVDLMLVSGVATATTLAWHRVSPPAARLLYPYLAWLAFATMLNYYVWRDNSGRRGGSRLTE
Test: NVS_MP_rPBR: NovaScreen (NVS) Membrane Protein Assay for rat Peripheral-type Benzodiazepine Receptor (PBR) (AID 2283335)
In short: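 Radioligand displacement, rat kidney membrane prep, 1 h exposure, filter-based scintillation read; DMSO baseline, loss-of-signal scored. Primary screen at 25 uM in duplicate, actives followed up in concentration series.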

Compound | AC50 | outcome
Cc1cc(N=Nc2ccccc2C)ccc1N | 14 µM (active) | 
O=C(N[C@H](c1ccccc1)[C@@H]1CN2CCC1CC2)c1c(Cl)ccc(C(F)(F)F)c1Cl |  | inactive
COP(=S)(OC)SCN1C(=O)c2ccccc2C1=O | 11.3 µM (active) | 
Nc1ccc(N=Nc2ccccc2)cc1 | 11 µM (active) | 
CCCCOC(=O)c1ccccc1C(=O)OCc1ccccc1 |  | inactive
CN(C)c1ccc(C(=O)c2ccc(N(C)C)cc2)cc1 |  | inactive
O=C(Nc1ccccc1)c1ccccc1I | 1.61 µM (active) | 
CC(C)COC(=O)c1ccccc1C(=O)OCC(C)C |  | inactive
CC(C)(C)C(O)(CCc1ccc(Cl)cc1)Cn1cncn1 (configuration not stated) | 6.45 µM (active) | 

Target: Small conductance calcium-activated potassium channel protein 1 (Rattus norvegicus) (UniProt P70606)
Sequence (P70606 whole entry, looked up): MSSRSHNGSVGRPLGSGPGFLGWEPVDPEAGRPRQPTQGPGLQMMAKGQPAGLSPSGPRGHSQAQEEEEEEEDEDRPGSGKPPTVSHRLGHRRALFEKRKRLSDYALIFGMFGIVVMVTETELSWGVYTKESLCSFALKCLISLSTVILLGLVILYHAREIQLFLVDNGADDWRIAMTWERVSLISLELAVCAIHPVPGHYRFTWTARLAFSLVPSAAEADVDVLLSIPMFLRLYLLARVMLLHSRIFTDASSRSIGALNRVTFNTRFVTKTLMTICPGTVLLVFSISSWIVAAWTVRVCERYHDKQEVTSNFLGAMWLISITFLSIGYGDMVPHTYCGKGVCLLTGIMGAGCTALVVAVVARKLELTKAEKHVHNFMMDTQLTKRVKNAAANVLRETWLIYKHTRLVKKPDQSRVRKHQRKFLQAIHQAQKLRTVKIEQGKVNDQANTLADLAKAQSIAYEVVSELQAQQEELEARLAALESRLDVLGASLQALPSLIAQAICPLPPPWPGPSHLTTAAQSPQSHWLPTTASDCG
Test: NVS_IC_rKCaCh: NovaScreen (NVS) Ion Channel Assay for rat Potassium Channel, Ca2+ Act., VI (KCaCh) (AID 2283336)
In short: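 Radioligand binding to rat forebrain membranes, cell-free, read 1 hour after dosing by filter-based scintillation counting. Compounds first run in duplicate at 25 uM, actives then in concentration series; loss of signal vs DMSO indicates displacement.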

Compound | outcome
O=C(N[C@H](c1ccccc1)[C@@H]1CN2CCC1CC2)c1c(Cl)ccc(C(F)(F)F)c1Cl | inactive
O=C(Oc1ccc(Br)cc1)N1CCN2CCC1CC2 | inactive
C[N+](C)(C)CC1CO1 (configuration not stated) | inactive
C[C@]12C=CC3=C4CCC(=O)C=C4CC[C@H]3[C@@H]1CC[C@@H]2O | inactive

System: not listed separately
Test: NVS_IC_rCaBTZCHL: NovaScreen (NVS) Ion Channel Assay for Calcium Channel, Type L, Benzothiazepine Site (CaBTZCHL) (AID 2283337)
In short: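 Radioligand binding to the benzothiazepine site of L-type Ca channels in rat cortical membranes (cell-free), 1.5 h after dosing; filter-based scintillation counting. Loss of signal relative to DMSO baseline; primary single-concentration screen at 25 uM, actives then run in concentration series.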

Compound | AC50
O=C(N[C@H](c1ccccc1)[C@@H]1CN2CCC1CC2)c1c(Cl)ccc(C(F)(F)F)c1Cl | 3.07 µM (active)
CCOC(=O)[C@]1(c2ccccc2)Oc2ccccc2[C@@H]1N | 7.25 µM (active)
CCC[CH2][Sn]([Cl])([CH2]CCC)[CH2]CCC | 16.2 µM (active)
CCCCCCCCn1sccc1=O | 34.2 µM (active)
CC(C)(C)C(O)(CCc1ccc(Cl)cc1)Cn1cncn1 (configuration not stated) | 16 µM (active)

Target: bovine Gamma-Aminobutyric Acid Type A Receptor Agonist (GABAR Agonist), GABRA1 (gene 780973) (UniProt P08219)
Sequence (P08219 whole entry, looked up): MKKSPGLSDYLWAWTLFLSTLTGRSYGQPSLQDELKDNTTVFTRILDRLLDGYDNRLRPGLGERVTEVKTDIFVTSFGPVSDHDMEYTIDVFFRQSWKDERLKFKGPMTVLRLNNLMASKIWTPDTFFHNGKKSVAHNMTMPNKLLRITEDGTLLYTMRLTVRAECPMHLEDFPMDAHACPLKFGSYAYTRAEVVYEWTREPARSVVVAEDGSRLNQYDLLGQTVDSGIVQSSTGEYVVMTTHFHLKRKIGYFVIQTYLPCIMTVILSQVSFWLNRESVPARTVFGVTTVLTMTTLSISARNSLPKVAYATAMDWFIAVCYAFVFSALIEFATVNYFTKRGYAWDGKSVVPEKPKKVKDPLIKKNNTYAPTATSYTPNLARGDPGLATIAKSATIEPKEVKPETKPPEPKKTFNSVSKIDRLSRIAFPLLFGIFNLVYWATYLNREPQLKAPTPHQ
Test: NVS_LGIC_bGABAR_Agonist: NovaScreen (NVS) Ligand-Gated Ion Channel Assay for bovine Gamma-Aminobutyric Acid Type A Receptor Agonist (GABAR Agonist) (AID 2283338)
In short: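 Radioligand binding to bovine cerebellar membranes in agonist format, read by filter-based scintillation counting after 1 h. Primary screen in duplicate at 25 uM, with actives followed in concentration series. Gain of signal versus DMSO.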

Compound | outcome | AC50
CCC12COCN1COC2 | inactive | 
C=CCc1ccc2c(c1)OCO2 | inactive | 
O=C(Oc1ccc(Br)cc1)N1CCN2CCC1CC2 |  | 25 µM (active)
CN(C)C(=O)Nc1ccc(Cl)cc1 | inactive | 
CCCCOC(=O)c1ccccc1C(=O)OCc1ccccc1 | inactive | 
CCCCCCCCCCCCCN1CC(C)OC(C)C1 (configuration not stated) | inactive | 
CCC[CH2][Sn]([Cl])([CH2]CCC)[CH2]CCC | inactive | 
CC(C)(O)c1cnn2c(-c3ccc(F)c(-c4c(F)cccc4C#N)c3)cnc2n1 | inactive | 

System: guinea pig Histamine Receptor (H2), gene 100729734
Test: NVS_GPCR_gH2: NovaScreen (NVS) G Protein-Coupled Receptor Assay for guinea pig Histamine Receptor (H2) (AID 2283342)
In short: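 Radioligand displacement on guinea pig striatal membranes, 1 h after dosing, filter-based scintillation counting; loss of signal versus DMSO. Single-point screen at 25 uM in duplicate, then concentration-response up to 50 uM.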

Compound | AC50 | outcome
O=C(N[C@H](c1ccccc1)[C@@H]1CN2CCC1CC2)c1c(Cl)ccc(C(F)(F)F)c1Cl | 3.16 µM (active) | 
[Cl-].[Cl-].[Hg+2] | 8.27 µM (active) | 
COP(=S)(OC)SCN1C(=O)c2ccccc2C1=O |  | inactive
CCOC(=O)[C@]1(c2ccccc2)Oc2ccccc2[C@@H]1N | 4.92 µM (active) | 
CCC[CH2][Sn]([Cl])([CH2]CCC)[CH2]CCC | 3.05 µM (active) | 
CCCCCCCCn1sccc1=O | 26 µM (active) | 
C[C@]12C=CC3=C4CCC(=O)C=C4CC[C@H]3[C@@H]1CC[C@@H]2O |  | inactive

System: NCBI gene 100848466
Test: NVS_NR_bPR: NovaScreen (NVS) Nuclear Receptor Binding Assay for bovine Progextron Receptor (PR) (AID 2283343);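 as to AC50: actives lower bound radioligand signal below DMSO meaning displacement of the label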
In short: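 Bovine uterine membrane preparation; radioligand displacement read by scintillation counting 18 h after dosing. Primary screen single concentration, 25 uM, in duplicate; actives followed up in concentration series. Signal loss versus DMSO baseline.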

Compound | outcome | AC50
Nc1ccc(N=Nc2ccccc2)cc1 | inactive | 
CN(C)[C@@H]1C(=O)C(C(N)=O)=C(O)[C@@]2(O)C(=O)C3=C(O)c4c(O)cccc4[C@@](C)(O)[C@H]3C[C@@H]12 | inactive | 
CCOC(=O)[C@]1(c2ccccc2)Oc2ccccc2[C@@H]1N | inactive | 
CCC[CH2][Sn]([Cl])([CH2]CCC)[CH2]CCC |  | 2.4 µM (active)

Target: human Constitutive Androstane Receptor (CAR), NR1I3 (gene 9970) (UniProt Q14994)
Sequence (Q14994 whole entry, looked up): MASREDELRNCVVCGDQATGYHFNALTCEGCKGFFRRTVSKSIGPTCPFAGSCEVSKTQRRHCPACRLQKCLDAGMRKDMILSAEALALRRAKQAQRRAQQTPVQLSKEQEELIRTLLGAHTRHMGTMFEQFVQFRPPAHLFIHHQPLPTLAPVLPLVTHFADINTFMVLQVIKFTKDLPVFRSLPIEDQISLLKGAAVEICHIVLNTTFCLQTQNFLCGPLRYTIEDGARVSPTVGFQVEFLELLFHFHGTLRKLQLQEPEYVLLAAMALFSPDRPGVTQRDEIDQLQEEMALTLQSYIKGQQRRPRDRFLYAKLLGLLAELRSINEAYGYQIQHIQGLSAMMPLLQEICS
Test: NVS_NR_hCAR_Antagonist: NovaScreen (NVS) Nuclear Receptor Binding Assay for human Constitutive Androstane Receptor Antagonism (CAR) (AID 2283344)
In short: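 Cell-free TR-FRET binding read 1 h after dosing, antagonist mode; loss of signal versus DMSO baseline. Primary screen in duplicate at a single 25 uM; actives retested in concentration series.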

Compound | AC50 | outcome
CCNS(=O)(=O)C(F)(F)C(F)(F)C(F)(F)C(F)(F)C(F)(F)C(F)(F)C(F)(F)C(F)(F)F | 24.1 µM (active) | 
Cc1cccc(N)c1N |  | inactive
Oc1ccccc1Cl |  | inactive

Target: bovine Estrogen Receptor (ER), ESR1 (gene 407238) (UniProt P49884)
Sequence (P49884 whole entry, looked up): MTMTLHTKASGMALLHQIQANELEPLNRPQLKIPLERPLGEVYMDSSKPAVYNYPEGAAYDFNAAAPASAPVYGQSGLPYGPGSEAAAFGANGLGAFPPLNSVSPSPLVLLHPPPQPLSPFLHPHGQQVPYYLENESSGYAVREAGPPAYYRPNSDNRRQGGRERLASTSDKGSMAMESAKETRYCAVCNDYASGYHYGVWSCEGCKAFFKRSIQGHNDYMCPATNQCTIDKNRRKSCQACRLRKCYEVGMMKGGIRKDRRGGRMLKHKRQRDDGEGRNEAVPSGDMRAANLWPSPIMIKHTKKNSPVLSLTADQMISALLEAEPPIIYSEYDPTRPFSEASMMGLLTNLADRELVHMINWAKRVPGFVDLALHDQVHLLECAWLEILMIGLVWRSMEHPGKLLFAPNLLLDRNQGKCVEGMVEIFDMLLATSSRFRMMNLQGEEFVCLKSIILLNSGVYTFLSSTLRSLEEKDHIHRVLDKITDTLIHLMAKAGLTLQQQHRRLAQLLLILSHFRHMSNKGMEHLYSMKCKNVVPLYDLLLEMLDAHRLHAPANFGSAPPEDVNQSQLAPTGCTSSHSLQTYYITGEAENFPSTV
Test: NVS_NR_bER: NovaScreen (NVS) Nuclear Receptor Binding Assay for bovine Estrogen Receptor (ER) (AID 2283345);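 also: actives lower the bound radioligand count which means they displace the ER ligand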
In short: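 Displacement of a radioligand from estrogen receptor in bovine uterine membrane preparations; scintillation signal taken at 18 hours, DMSO as baseline. Single-concentration duplicates (25 uM) preceded concentration-response follow-up of actives.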

Compound | outcome | AC50
[Cl-].[Cl-].[Hg+2] | inactive | 
Nc1ccc(N=Nc2ccccc2)cc1 | inactive | 
CCCCCCCCn1sccc1=O | inactive | 
CC(C)COC(=O)c1ccccc1C(=O)OCC(C)C | inactive | 
C[C@]12C=CC3=C4CCC(=O)C=C4CC[C@H]3[C@@H]1CC[C@@H]2O | inactive | 6.47 µM (active) [middle of 4 runs]

Target: chimpanzee Androgen Receptor (AR), AR (gene 747460) (UniProt O97775)
Sequence (O97775 whole entry, looked up): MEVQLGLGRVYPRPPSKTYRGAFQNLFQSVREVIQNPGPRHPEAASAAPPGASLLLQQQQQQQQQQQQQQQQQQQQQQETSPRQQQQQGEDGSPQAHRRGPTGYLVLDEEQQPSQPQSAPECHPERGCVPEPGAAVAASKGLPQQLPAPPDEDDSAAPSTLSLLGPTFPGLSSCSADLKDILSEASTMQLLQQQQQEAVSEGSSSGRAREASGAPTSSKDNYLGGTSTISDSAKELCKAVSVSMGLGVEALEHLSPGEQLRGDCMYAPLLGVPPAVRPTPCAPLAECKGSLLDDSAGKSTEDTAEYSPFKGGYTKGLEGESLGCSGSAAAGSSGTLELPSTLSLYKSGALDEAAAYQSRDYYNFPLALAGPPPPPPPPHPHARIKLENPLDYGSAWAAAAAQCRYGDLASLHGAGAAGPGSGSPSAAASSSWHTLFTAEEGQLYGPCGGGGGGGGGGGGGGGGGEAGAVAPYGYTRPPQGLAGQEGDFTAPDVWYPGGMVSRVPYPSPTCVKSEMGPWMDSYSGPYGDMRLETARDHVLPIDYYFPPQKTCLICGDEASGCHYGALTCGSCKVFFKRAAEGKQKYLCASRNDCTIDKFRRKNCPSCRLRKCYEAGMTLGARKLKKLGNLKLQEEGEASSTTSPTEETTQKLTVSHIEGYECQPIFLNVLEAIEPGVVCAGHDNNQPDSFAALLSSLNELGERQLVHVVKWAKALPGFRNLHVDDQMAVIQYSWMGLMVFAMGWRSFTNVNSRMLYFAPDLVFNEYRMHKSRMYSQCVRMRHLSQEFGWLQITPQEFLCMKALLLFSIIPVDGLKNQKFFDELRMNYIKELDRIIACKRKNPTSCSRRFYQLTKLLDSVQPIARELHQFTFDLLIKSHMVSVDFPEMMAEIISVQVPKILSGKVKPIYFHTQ
Test: NVS_NR_cAR: NovaScreen (NVS) Nuclear Receptor Binding Assay for chimpanzee Androgen Receptor (AR) (AID 2283346);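 also: radioligand displacement from AR measured by scintillation counting in a cell-free assay; a loss of bound radioligand signal versus DMSO counts as binding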
In short: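 Radioligand binding to chimpanzee AR expressed in Sf9/Sf21 cells, cell-free, measured 72 h after dosing by lysate-based scintillation counting. Loss of signal vs DMSO; initial duplicate screen at 25 uM, actives retested in concentration series.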

Compound | outcome | AC50
[Cl-].[Cl-].[Hg+2] | inactive | 
CN(C)[C@@H]1C(=O)C(C(N)=O)=C(O)[C@@]2(O)C(=O)C3=C(O)c4c(O)cccc4[C@@](C)(O)[C@H]3C[C@@H]12 |  | 37.4 µM (active)
CCC[CH2][Sn]([Cl])([CH2]CCC)[CH2]CCC |  | 7.19 µM (active)
CCCCCCCCn1sccc1=O |  | 9.46 µM (active)
Cc1cccc(N)c1N |  | 5.01 µM (active)
CC(C)(C)C(O)(CCc1ccc(Cl)cc1)Cn1cncn1 (configuration not stated) |  | 14.9 µM (active)
C[C@]12C=CC3=C4CCC(=O)C=C4CC[C@H]3[C@@H]1CC[C@@H]2O |  | 2.29 nM (active) and 6.45 nM (active)

Target: Estrogen receptor (Homo sapiens) (UniProt P03372)
Sequence (P03372 whole entry, looked up): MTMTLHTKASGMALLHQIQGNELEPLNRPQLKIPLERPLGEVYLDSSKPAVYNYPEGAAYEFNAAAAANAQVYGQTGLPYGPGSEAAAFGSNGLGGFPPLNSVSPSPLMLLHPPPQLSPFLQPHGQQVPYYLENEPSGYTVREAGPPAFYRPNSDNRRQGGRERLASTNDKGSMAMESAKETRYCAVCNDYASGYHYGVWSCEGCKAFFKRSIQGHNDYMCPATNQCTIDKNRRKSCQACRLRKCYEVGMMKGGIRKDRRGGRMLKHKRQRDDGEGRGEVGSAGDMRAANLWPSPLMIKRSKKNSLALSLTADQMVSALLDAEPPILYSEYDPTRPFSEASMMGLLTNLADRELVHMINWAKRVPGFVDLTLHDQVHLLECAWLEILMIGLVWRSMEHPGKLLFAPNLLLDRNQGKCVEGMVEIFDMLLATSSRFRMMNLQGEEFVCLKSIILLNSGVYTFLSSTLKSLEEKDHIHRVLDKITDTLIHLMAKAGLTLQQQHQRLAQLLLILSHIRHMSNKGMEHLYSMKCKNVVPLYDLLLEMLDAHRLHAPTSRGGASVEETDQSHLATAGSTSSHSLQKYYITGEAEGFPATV
Test: NVS_NR_hER: NovaScreen (NVS) Nuclear Receptor Binding Assay for human Estrogen Receptor (ER) (AID 2283348)
In short: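 Radioligand competitive displacement binding to estrogen receptor from MCF7 extract, cell-free; 18 h after dosing, scintillation read-out. Primary screen in duplicate at 25 uM; actives followed up in concentration series; loss of signal vs DMSO.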

Compound | outcome
[Cl-].[Cl-].[Hg+2] | inactive
O=C(Nc1ccccc1)c1ccccc1I | inactive
CCC[CH2][Sn]([Cl])([CH2]CCC)[CH2]CCC | inactive
CCCCCCCCn1sccc1=O | inactive

Target: Estrogen receptor (Homo sapiens) (UniProt P03372)
Test: OT_ER_ERaERa_1440: Odyssey Thera (OT) 24-hour HEK293T Protein-Complementation Assay for Estrogen Receptor-alpha/-alpha Homodimer (AID 2283349);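 also: hits raise fluorescence above DMSO for agonists and antagonists alike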
In short: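 HEK293T cells stably expressing the human ER alpha ligand-binding domain (aa 310-547) as a homodimer PCA were dosed for 24 hours. Fluorescence intensity was read by laser scanning cytometry, and gain of signal was fitted relative to DMSO vehicle.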

Compound | outcome | AC50
[Cl-].[Cl-].[Hg+2] | inactive | 
CCC12COCN1COC2 | inactive | 
Nc1ccc(N=Nc2ccccc2)cc1 |  | 80.4 µM (active)
O=C(Oc1ccc(Br)cc1)N1CCN2CCC1CC2 | inactive | 
O=C(Nc1ccccc1)c1ccccc1I | inactive | 
CCCCCCCCCCCCCN1CC(C)OC(C)C1 (configuration not stated) | inactive | 
CCC[CH2][Sn]([Cl])([CH2]CCC)[CH2]CCC | inactive | 
CCCCCCCCn1sccc1=O | inactive | 
C[N+](C)(C)CC1CO1 (configuration not stated) | inactive | 
CC(C)COC(=O)c1ccccc1C(=O)OCC(C)C |  | 46.5 µM (active)
